# Compound activity: PubChem BioAssay, National Center for Advancing Translational Sciences (NCATS)
# An excerpt weighted towards active compounds, which were near 21% of everything screened.
# Pf growth 96h – P. falciparum growth inhibition at 96 hours; P. falciparum luciferase reporter growth, 96 h; 320,000 tested, 6.9% active; AID 504834; Potency, µM (titrated, usually from 28.7 µM), hits mostly inhibitors
#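 Erythrocytes infected with luciferase-expressing P. falciparum were dispensed at 2% hematocrit and 0.05% parasitemia (final), then incubated with compounds 96 hours at 37 C in 5% CO2. Luminescence after detection reagent addition reported growth.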
# Cycloheximide cs – counter-screen for Shiga toxin inhibitors: cycloheximide protein synthesis inhibition. cell reporter, cycloheximide protein synthesis inhibition counterscreen. max response, %. 300,000 tested, 12% active; in the data active means max response mostly above about 13%, no sharp cut-off; inactive means mostly below about 14%; further: read at 38.3 µM for the half of the compounds with a filed dose
# Pf growth 48h – inhibits P. falciparum growth in the first generation, 48 h. P. falciparum luciferase growth in erythrocytes, 48 h. Potency, µM (doses to about 28.7 µM), most hits filed as inhibitors. 310,000 tested, 5.9% active
#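 Firefly luciferase activity from engineered P. falciparum reports growth; inhibitors lower the luminescent signal. Cultures contained 2% hematocrit erythrocytes at 0.1% final parasitemia.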
# Shiga toxin inh – inhibitors of Shiga toxin in Vero cells; Vero cells, Shiga toxin protein synthesis inhibition reporter; inhibition, % at 38.7 µM; 290,000 tested, 9.2% active; in the data active means inhibition mostly above about 28%, no sharp cut-off; inactive means mostly below about 43%
# Hits are given with their value; n = inactive; u = inconclusive; x = not tested or not shown; [ ] = another dose, or the depositor's remark. Unless noted, the call rests on the fitted dose curve; in most records, active means well fitted inhibition curve with a large enough effect; inconclusive means small, poorly fitted or top-dose-only effect, or another doubt; inactive means no such curve, though single readings can be large or run the other way.
SMILES,Pf growth 96h,Cycloheximide cs,Pf growth 48h,Shiga toxin inh
COC(=O)c1cn(CC(=O)Nc2ccccc2C)c2ccccc12,u,n,n,x
COc1ccc(CCNC(=S)NCc2cccs2)cc1OC,n,n,u,n
O=C(O)CC(O)CC(O)/C=C/c1c(C2CC2)nc2ccccc2c1-c1ccc(F)cc1 (stereo not drawn),n,x,n,x
CCOC(=O)Nc1ccc2c(c1)N(C(=O)CCN(C)C)c1ccccc1S2,n,n,n,n
Cc1ccc(-n2c(SCC(=O)NCCN3C(=O)CSC3=O)nnc2-c2ccccc2)cc1,15µM,n,n,n
O=C(NCCCN1CCCC1)c1ccc(CS(=O)(=O)c2c(Cl)cccc2Cl)o1,u,n,n,n
CCCCOc1cccc(C(=O)NNC(=S)NC2CCCCC2)c1,u,n,n,n
CC(C)(C)SCCNC(=O)c1ccc(Cl)c([N+](=O)[O-])c1,n,27,n,98
COc1cccc2sc3ccc(NCc4ccc5c(c4)OCO5)cc3c(=O)c12,u,19.3,n,n
CN(c1ccc(C(=O)NCCSCc2ccco2)cc1)S(C)(=O)=O,x,30,n,41
COc1ccc(Br)cc1/C=C/C(=O)Nc1ccc(C)cc1,n,n,n,n
O=C(c1ccco1)N1CCN(c2cc(C(F)(F)F)nc3ncnn23)CC1,13.1µM,n,n,n
O=S(=O)(c1ccccc1)N1N=C(c2ccc(Cl)cc2)CC1c1ccco1 (stereo not drawn),u,x,10µM,x
Cc1ccc(/C=N/NC(=O)c2ccc3nc[nH]c3c2)s1,n,n,n,n
COc1ccc(/C=C2\Oc3cc(OCC(=O)N4CC(O)C[C@H]4C(=O)O)ccc3C2=O)cc1OC (stereo partly drawn),n,n,n,n
O=C(C1=COCCO1)N1CCN(C(c2ccccc2)c2ccccc2)CC1,u,n,u,n
O=C(O)CS(=O)CC(=O)Nc1cccc(C(F)(F)F)c1 (stereo not drawn),n,n,n,n
CCn1cnc2c1c(=O)n(CC(=O)NN)c(=O)n2Cc1ccccc1,u,n,x,n
CC(=O)N1CCN(C(=O)c2cc(=O)c3ccccc3o2)CC1,n,n,n,n
O=S(=O)(c1ccc2c(c1)N(Cc1ccc(Cl)cc1)C1CCCN21)N1CCOCC1 (stereo not drawn),8.3µM,n,u,n
O=C(N[C@@H]1C[C@H]2CC[C@@H]1C2)c1ccco1,u,n,n,n
CCCn1nnc(NC(=O)c2ccc3ccccc3c2)n1,n,44,n,143
COc1ccc(OS(=O)(=O)Cc2ccccc2)cc1,n,20,n,41
Cc1[nH]c2ccccc2c1C(=O)CN1CCN(c2ccc(Cl)cc2)CC1,u,n,u,n
Cc1ccc(NC(=O)Cc2ncc(C(F)(F)F)cc2Cl)cc1Cl,n,n,n,n
SMILES,Pf growth 96h,Cycloheximide cs,Pf growth 48h,Shiga toxin inh
O=C1Cc2ccccc2N1c1c(Cl)cccc1Cl,3.3µM,n,n,n
O=C(Nc1cccc(Cl)c1)NC1CCS(=O)(=O)C1 (stereo not drawn),n,n,n,n
C/C(=N/NC(=O)c1ccco1)c1ccc(NC(=O)c2ccc(Br)o2)cc1,n,62,n,96
COc1ccc(C(=O)NC(=S)Nc2ccc(CN3CCOCC3)cc2)cc1,u,n,n,47
CC(Oc1ccccc1F)C(=O)NC1CCS(=O)(=O)C1 (stereo not drawn),n,n,n,n
COc1ccc(Cl)cc1NC(=O)c1ccccc1C,n,n,u,n
CC1(C)CC(NC(=O)CCc2nnc(CCCCc3ccccc3)o2)CCO1 (stereo not drawn),10µM,n,n,n
O=C1CC(SCc2nc3ccccc3[nH]2)C(=O)N1c1ccc(F)cc1 (stereo not drawn),x,n,n,n
COc1cc(/C=C(\C#N)c2ccccn2)ccc1OCc1ccccc1Cl,2.3µM,n,1.9µM,n
COc1ccccc1Nc1nc(NCCC(C)C)nc(N)c1[N+](=O)[O-],u,n,3.7µM,n
Cc1ccc(Nc2ncnc3sc(C)c(C)c23)cc1,9.3µM,24,n,79
Cc1ccc(-c2[nH]c(-c3ccc(Cl)cc3)nc2SCC(=O)NCC2CCCO2)cc1 (stereo not drawn),9.3µM,n,u,n
O=C1c2ccccc2C(=O)c2cc(S(=O)(=O)Nc3ccccc3)ccc21,n,n,n,n
COc1cc(OC)cc(C(=O)c2c(C)c(C#N)c3ccccn23)c1,u,n,8.3µM,n
Nc1c(Cl)ncnc1N/N=C/c1cccnc1,n,15,n,n
COc1ccc(-c2nc(CCl)cs2)cc1OC,u,29,n,45
CN1C(=O)C2(C(C#N)=C(N)N(c3ccc(Cl)cc3)C3=C2C(=O)CC(C)(C)C3)c2ccccc21 (stereo not drawn),13.1µM,n,x,n
O=C(CSc1nc2ccccc2[nH]1)c1ccc(Cl)s1,x,39,u,86
COc1cc(OC)cc(-c2c(-c3cccs3)c3cc(-c4ccc(SC)cc4)ccc3n2C)c1,2.08µM,x,n,x
COc1ccccc1NC(=O)Nc1ccc2c(c1)CCC2,n,52.8,n,65.0
CSCCC(NC(=O)c1ccco1)C(=O)NCC1CCCCC1 (stereo not drawn),n,x,u,x
COC(=O)C1=C(C)NC(C)=C(C(=O)OCC(C)C)C1c1ccccc1[N+](=O)[O-] (stereo not drawn),2.39µM,x,7.57µM,x
Cc1ccc2c(c1)c1nnc(SCC(=O)Nc3ccc(N(C)C)cc3)nc1n2CC(=O)O,n,n,n,n
C/C(=N\NC(=O)c1ccc(NS(=O)(=O)c2cccs2)cc1)c1ccc(Cl)cc1,n,n,n,n
CCC(C)NC(=O)/C=C/c1cccs1 (stereo not drawn),n,n,n,n
SMILES,Pf growth 96h,Cycloheximide cs,Pf growth 48h,Shiga toxin inh
COc1ccc(NC(=O)c2oc3ccccc3c2NC(=O)C2CC2)cc1OC,12µM,n,u,n
O=C(c1ccc(NC(=O)C2(c3ccccc3)CCCC2)cc1)N1CCOCC1,n,n,n,n
CN1C(=O)[C@@H](NC(=O)c2cc3ccccc3[nH]2)N=C(c2ccccc2)c2ccccc21,15µM,n,15µM,n
O=C(NC(=S)Nc1ccc(N2CCCC2)cc1)c1ccccc1[N+](=O)[O-],n,n,n,40
COc1ccc(/C=C/C(=O)OCc2csc(-c3ccccc3)n2)cc1OC,u,n,n,n
O=C(NC(=S)Nc1ccc(N2CCCC2)cc1)c1ccc(F)cc1,n,n,u,n
CC(C)(C)OC(=O)NCCCC[C@@H](C(=O)NCCCCCCCCCCC(=O)N1CCN(C(=O)OC(C)(C)C)CC1)n1cc(CCCC(=O)O)nn1,5.9µM,x,7.4µM,x
Clc1ccccc1C(c1nnnn1Cc1ccco1)N1CCN(Cc2ccco2)CC1 (stereo not drawn),n,n,15µM,n
COc1cc(C(=O)NC2CCCC(C)C2C)ccc1OCC(=O)N1CCOCC1 (stereo not drawn),n,x,n,x
O=C(/C=C/c1ccc(O)c(O)c1)c1ccccc1O,n,41,n,72
COc1cccc2oc3cc(C#CC4(O)CCCCC4)ccc3c(=O)c12,n,34.7,n,57.5
O=C(N/N=C/c1ccc(-c2ccc(Cl)c(C(=O)O)c2)o1)c1cc2c(ccc3ccccc32)o1,n,n,n,n
